# Bioassay records from PubChem.
# A selection: hits, their analogues and other compounds. The true share with any hit is near 19%.
# CHX counter = Cycloheximide Counterscreen for Small Molecule Inhibitors of Shiga Toxin; max response, %; cell reporter, cycloheximide protein synthesis inhibition counterscreen; 300,000 tested, 12% active; in the data active = max response mostly above about 13%, no sharp cut-off; inactive = mostly below about 14%; also: read at 38.3 µM for the half of the compounds with a filed dose; 0% is about no effect
# Shiga toxin inh = A qHTS for Small Molecule Inhibitors of Shiga Toxin; inhibition, % at 38.7 µM; AID 2315, 2010; Vero cells, Shiga toxin protein synthesis inhibition reporter; 290,000 tested, 9.2% active; in the data active = inhibition mostly above about 28%, no sharp cut-off; inactive = mostly below about 43%; also: 0% is about no effect
# Pf growth 48h = Primary qHTS for delayed death inhibitors of the malarial parasite plastid, 48 hour incubation; P. falciparum luciferase growth in erythrocytes, 48 h; Potency, µM (top dose mostly 28.7 µM), inactives show top-dose activity change, negative = inhibition, actives largely listed as inhibitors; 310,000 tested, 5.9% active; also: potency is read from the fitted curve at half-maximal effect; % is scaled to controls: 0 for no effect and ±100 for the full control effect
#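 Cell-based growth assay: transgenic P. falciparum expressing firefly luciferase, cultured in red cells within RPMI 1640 containing 0.5% w/v Albumax, 24 mM bicarbonate and gentamycin. A drop in luciferase activity indicates inhibition.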
# SARS PLP yeast = qHTS of Yeast-based Assay for SARS-CoV PLP; S. cerevisiae expressing SARS-CoV PLpro, growth rescue; Potency, µM (highest dose often 32.9 µM), for inactives: at the highest dose activity, positive = growth rescue, most hits filed as activators; 330,000 tested, 0.19% active; AID 485353, 2010; calls by dose curve; also: potency is read from the fitted curve at half-maximal effect; 0% is about no effect; nearly all actives have a fitted effect of over 55% in size
# Pf growth 96h = Primary qHTS for delayed death inhibitors of the malarial parasite plastid, 96 hour incubation; P. falciparum luciferase reporter growth, 96 h; Potency, µM (series often up to 28.7 µM), for inactives: at the top dose activity change, negative = inhibition, usual class: inhibitors; 320,000 tested, 6.9% active; AID 504834, 2011; also: potency is read from the fitted curve at half-maximal effect; % is scaled to controls: 0 for no effect and ±100 for the full control effect
#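 96 h incubation, 37 C, 5% CO2, of luciferase-reporter P. falciparum-infected RBCs (2% hematocrit, 0.05% parasitemia final) with test compounds; endpoint luminescence.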
# AMA1-RON2 inh = qHTS for Inhibitors of AMA1-RON; Towards Development of Antimalarial Drug Lead: Primary Screen. Potency, µM (top dose mostly 58.2 µM), without a hit: at the top dose activity change, negative = inhibition, usual class: inhibitors. 360,000 tested, 0.2% active. AlphaScreen AMA1-biotinylated RON2 peptide binding. Plasmodium falciparum AMA1 (3D7) - RON2 peptide interaction;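 also: potency is read from the fitted curve at half-maximal effect; 0% = vehicle wells and -100% = peptide control; nearly all actives have a fitted effect of over 45% in size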
#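 AMA1 (3D7) with his tag at 25 nM final met compounds first, then biotinylated RON2 peptide at 25 nM; detection used donor plus acceptor beads, 10 µg/mL apiece, read by AlphaScreen after 30 min at room temperature.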
# Active calls of the source: *; u = inconclusive; x = not tested or not shown; [ ] = another dose, or the depositor's remark. Unless noted, calls follow the shape of the dose curve; as a rule, active = well fitted curve in the direction sought with a large enough effect; inconclusive = small, poorly fitted or top-dose-only effect, or another doubt; inactive = no such curve, though single readings can be large; an effect the other way counts as inactive or inconclusive.
SMILES,CHX counter,Shiga toxin inh,Pf growth 48h,SARS PLP yeast,Pf growth 96h,AMA1-RON2 inh
COc1cc2c(C(=O)N3CCN(c4cccc(Cl)c4)CC3)cn(CC(C)C)c(=O)c2cc1OC,-6,-14,x,-3%,x,21%
CCOC(=O)N1CCC(N2Cc3cccc(C(=O)NCc4ccc(OC)cc4)c3C2=O)CC1,-2,-12,7.4µM*,-40%,-1%,x
CCN(CC(=O)NCc1cccs1)C(=O)c1ccc(S(=O)(=O)Nc2ccccc2C)cc1,x,x,2%,0%,-1%,-13%
COc1ccc(Cn2nnnc2C(c2cc3ccc(OC)cc3[nH]c2=O)N2CCCCCC2)cc1 (centres undefined),11,12,9.3µM*,-7%,8%,7%
Cc1c(C)n(CCc2ccccc2)c2ncnc(NCCCO)c12,48*,102*,167%,1%,80%,-24%
Oc1ccc(C=NNc2ccccn2)c(O)c1,x,x,x,x,x,-9%
O=C(NCCc1ccccc1Cl)C1CCC(=O)N(CC2CCCCC2)C1 (centres undefined),11,-7,-9%,-2%,13µM*,-3%
Cc1cc(O)c(C2=Nc3ccccc3SC(c3ccc(Cl)cc3)C2)c(=O)o1 (centres undefined),48*,34*,218%,-8%,213%,17%
CCN(CC)c1ccc(N2C(=NC(=O)C3CC3)SC3CS(=O)(=O)CC32)cc1 (centres undefined),-1,1,26%,2%,8%,5%
O=C(Nc1nc(-c2ccc(Cl)cc2)cs1)c1cccnc1,-3,-23,-3%,-4%,x,-7%
Cc1cccc(N2CCN(C(=O)C3CCN(S(=O)(=O)N4CCOCC4)CC3)CC2)c1C,-8,-4,-20%,2%,u,7%
O=C(NCC(F)(F)F)c1ccc(S(=O)(=O)N2CCN(C(=O)C3CCCO3)CC2)cc1 (centres undefined),x,x,2%,-1%,u,-1%
O=C(NC1CCCC1)C1c2ccccc2OCC(=O)N1CCCN1CCOCC1 (centres undefined),x,x,x,x,x,3%
Oc1cccc(/C=N/Nc2cc(N3CCOCC3)nc(N3CCOCC3)n2)c1,19*,-2,-28%,-8%,-27%,-5%
Cc1ccc(OCC(=O)Nc2cc(C)on2)c([N+](=O)[O-])n1,35*,105*,29%,0%,33%,0%
Clc1ccc(-c2nnc(-c3ccco3)o2)cc1,42*,91*,98%,2%,-17%,-4%
CC(C)c1ccc(NC(=S)N(C)CCc2ccccn2)cc1,30*,88*,24%,-1%,56%[5.75 µM],-8%
C/C(=N\NC(=O)Cc1ccccc1)c1ccc(Cl)s1,2,-14,25%,2%,u,5%
Cc1cc(NC(=O)c2sccc2C)n(-c2nc3ccccc3[nH]2)n1,10,-12,u,0%,u,69%
COc1cc2c3c(n(C)c(=O)c2cc1OC)-c1cc2c(cc1C3=O)OCO2,x,x,x,x,x,-3%
Cc1ccc(SCCNCc2ccco2)cc1,14*,46,0%,-1%,6%,0%
COc1ccc(C(O)(CCC(C)C)C(CN2CCOCC2)c2ccccc2)cc1 (centres undefined),-2,2,1.7µM*,-4%,-4%,-4%
Cc1cc2cc(CCNC(=O)c3cccs3)c(=O)[nH]c2cc1C,31*,54*,70%,3%,-15%,-2%
Cc1c(C(=O)Nc2ccc3nc(N4CCOCC4)sc3c2)oc2ccccc12,x,x,10µM*,-4%,u,-3%
COn1c(-c2ccc(C)cc2)nc2ncccc21,21*,30,-1%,0%,-14%,0%
CCCCn1nc(C(=O)NCc2ccccc2CN2CCCC2)c2ccccc2c1=O,x,x,9.3µM*,1%,7.4µM*,-3%
Cc1cccc(NC(=O)COC(=O)c2ccccn2)c1,-2,-8,16%,-10%,0%,4%
